High-throughput results: PubChem BioAssay, National Center for Advancing Translational Sciences (NCATS)
DRD3 agonist: qHTS of D3 Dopamine Receptor Agonist: qHTS. 0.58% of 410,000 active. D3R DiscoveRx beta-arrestin cells, luminescence, 90 min. max activation, %; in the data active means max activation above about 30%; further: 0% is about no effect
Target sequence (P35462 whole entry, looked up): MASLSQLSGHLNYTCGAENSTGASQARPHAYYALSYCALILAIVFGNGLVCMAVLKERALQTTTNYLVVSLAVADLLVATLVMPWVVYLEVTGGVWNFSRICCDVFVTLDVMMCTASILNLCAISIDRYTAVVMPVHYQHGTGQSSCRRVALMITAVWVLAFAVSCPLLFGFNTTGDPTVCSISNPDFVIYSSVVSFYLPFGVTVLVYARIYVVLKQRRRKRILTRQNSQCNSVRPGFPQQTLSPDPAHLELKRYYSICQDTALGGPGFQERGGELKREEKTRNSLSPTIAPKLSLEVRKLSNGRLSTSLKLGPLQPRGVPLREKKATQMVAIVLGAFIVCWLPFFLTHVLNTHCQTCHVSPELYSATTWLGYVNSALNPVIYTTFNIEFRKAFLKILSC
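Cells at 1500/well, incubated overnight, then treated with pinned compounds (dopamine as control) for 90 min at 37 degrees C. DiscoveRx reagent added for 30 - 60 minutes at room temperature; luminescence read.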
DRD3 antagonist: qHTS of D3 Dopamine Receptor Antagonist: qHTS | 2.5% of 360,000 active | max response, negative = inhibition, % | D3R cells, DiscoveRx beta-arrestin luminescence, antagonist mode; active compounds read low; in the data active means max response below about -50%; inconclusive means no clear call, values can overlap the other calls; further: on the % scale 0 is the no-effect control and ±100 the full control effect
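Cells expressing the human receptor were seeded at 1500 cells/well, incubated overnight at 37 degrees C in 5% CO2, then exposed to library compounds with dopamine controls for 90 minutes at 37 degrees C before luminescent detection.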
D1 ag: Allosteric Agonists of the Human D1 Dopamine Receptor: qHTS. D(1A) dopamine receptor (Homo sapiens), P21728. HEK293 T-REx D1 cells, calcium flux, agonist mode. activation, % at 2 µM. 1% of 360,000 active. AID 504660, 2011; in the data active means activation above about 30%; further: 0% is about no effect
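Tetracycline-induced HEK293 TREx D1 cells, force-coupled to calcium signalling, were dye-loaded with a no-wash calcium kit. Compound was pin-added after a 10 s baseline. Fluorescence was read kinetically at 1 cycle/s for 180 s, with calcium rises flagged as agonism.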
D1 antagonist: Antagonist of Human D 1 Dopamine Receptor: qHTS; D(1A) dopamine receptor (Homo sapiens), P21728; activity change, negative = inhibition, % at 10 µM; HEK293 TREx D1 cells, calcium flux, dopamine EC80; active compounds read low; 3.2% of 360,000 active; in the data active means activity change below about -30%; further: on the % scale 0 is the no-effect control and ±100 the full control effect
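Inducible Hek293 Trex D1 cells (tetracycline, overnight, 30 C). Calcium dye 30–90 min RT. Antagonist mode: EC80 dopamine added after 180 s compound read.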
D1 PAM: Potentiators of Human D1 Dopamine Receptor: qHTS. D(1A) dopamine receptor (Homo sapiens), P21728. 0.036% of 360,000 active. potentiation, % at 10 µM. AID 504651, 2011. HEK293 TREx D1 cells, calcium flux, dopamine EC20 potentiation; in the data active means potentiation above about 30%; further: 0% is about no effect
Starred values were filed as active, the others as inactive; ! = a repeat was not active. An excerpt weighted towards active compounds, which were near 6.1% of everything screened.

Screening Cc1c(/C=N/NC(=O)CNc2ccccc2)c2ccccn2c1C(=O)c1ccccc1 returned DRD3 agonist 9.2, DRD3 antagonist 9.1, D1 ag 4.2, D1 antagonist 4.6 and D1 PAM 4.3.
For COc1cccc(-c2oc3c(c2C(=O)OCCN2CCCCC2)C(O)CCC3)c1 (centres undefined) the results were DRD3 agonist -12.4 and DRD3 antagonist -54.6*.
For CC(NC(=O)c1ccc(=O)oc1)c1ccccc1 (centres undefined) the results were DRD3 agonist -10.5, DRD3 antagonist -3.9, D1 ag 0.6, D1 antagonist -33.6* and D1 PAM -8.2.
Cc1ccc(-c2[nH][nH]c(=O)c(=O)c2N=Nc2ccccc2)cc1 was read as DRD3 agonist -13.8, DRD3 antagonist -2.7, D1 ag -0.2, D1 antagonist -13.9 and D1 PAM -5.8.
For Cc1cc(Cl)ccc1NC(=O)c1cccc(NC(=O)N2CCSc3ncccc32)c1 the results were DRD3 agonist 2.5, D1 ag 4.3, D1 antagonist -48.7* and D1 PAM -3.1.
For Cc1ccc(S[C@@H](CCN2CC[C@H](C(C)(C)C)CCC2=O)c2ccccc2)cc1 the results were DRD3 agonist -28.8, DRD3 antagonist inconclusive, D1 ag 15.1, D1 antagonist -1.7 and D1 PAM -0.6.
`CCOC(=O)c1c(C)[nH]c(C)c1S(=O)(=O)N1CCC(C(=O)Nc2ccc(OCC)cc2)CC1` gave DRD3 agonist 15.7, D1 ag 2.1, D1 antagonist -2.5 and D1 PAM -0.7.
`Cc1ccc(S(=O)(=O)N2Cc3ccccc3CC2C(=O)N(C)C)cc1` (centres undefined) gave DRD3 agonist 0.0 and DRD3 antagonist 25.2.
`COc1ccc(N2C(=O)C3CCCN3C2=O)cc1` (centres undefined) gave DRD3 agonist 3.5, DRD3 antagonist 6.5, D1 ag -0.7, D1 antagonist -34.2* and D1 PAM -1.6.
NNc1nc2cc3c(cc2s1)OCCO3 was read as DRD3 agonist -0.6, DRD3 antagonist -7.8, D1 ag 0.3, D1 antagonist -2.3 and D1 PAM -0.6.
Screening Oc1cc(O)c(CN2CCOCC2)cc1CN1CCOCC1 returned DRD3 agonist -4.0 and DRD3 antagonist 16.8.
O=c1c2[nH]c3cccc(Cl)c3c2ncn1CC1CCCO1 (centres undefined) was read as DRD3 agonist -6.6, DRD3 antagonist 0.3, D1 ag 2.3, D1 antagonist -30.0* and D1 PAM -8.8.
COc1ccccc1-c1noc(CCC(=O)N2CCN(c3cc(C)ccc3C)CC2)n1 was read as DRD3 agonist 48.7* and DRD3 antagonist 63.8.
Screening O=C(Cn1c(CO)nc2ccccc21)Nc1ccc2c(c1)OCCCO2 returned DRD3 agonist 0.7, DRD3 antagonist -16.0, D1 ag 0.4, D1 antagonist 11.3 and D1 PAM -7.2.
`CC1CN(C(=O)c2ccc(NS(=O)(=O)c3cccc(Cl)c3)cc2)CC(C)O1` (centres undefined) gave DRD3 agonist -5.6, DRD3 antagonist -17.9, D1 ag 3.2, D1 antagonist 13.0 and D1 PAM -2.8.
Screening Cn1c(CCNC(=O)c2ccc(F)cc2)nc2ccccc21 returned DRD3 agonist -7.9, DRD3 antagonist -66.3*, D1 ag 2.0, D1 antagonist -19.7 and D1 PAM 0.1.
Screening CC(=O)O[C@@H](C[C@@H](C)C1=C2C[C@H](O)C3[C@@]4(C)CCC(=O)C(C)(C)C4CC[C@]3(C)[C@@]2(C)CC1)[C@H]1OC1(C)C (some centres undefined) returned DRD3 agonist 50.3* and DRD3 antagonist 9.5.
Screening COc1ccc(NC(=O)COCc2cc(-c3ccc4c(c3)OCO4)on2)cc1 returned DRD3 agonist -0.9, D1 ag 9.6, D1 antagonist -15.0 and D1 PAM -7.0.
Nc1nc(CN2CCN(Cc3ccc4c(c3)OCO4)CC2)nc(Nc2ccccc2)n1 was read as DRD3 agonist -4.3, DRD3 antagonist inconclusive, D1 ag 2.0, D1 antagonist -46.5* and D1 PAM -9.7.
Screening Cc1cc([N+](=O)[O-])ccc1NC(=O)Cc1ccc(F)cc1 returned DRD3 agonist 8.7, DRD3 antagonist 5.8, D1 ag 7.3, D1 antagonist -32.1* and D1 PAM -7.8.
CCOc1ccc(NC(=O)N2CCC(c3ccc(C)cc3)C2)cc1 (centres undefined) was read as DRD3 agonist 8.2, DRD3 antagonist -10.3, D1 ag 0.6, D1 antagonist -30.9*! and D1 PAM -6.0.
`Cc1noc(/C=C/N(C)C)c1S(=O)(=O)N1CCC(C(=O)Nc2ccc(Cl)cc2)CC1` gave DRD3 agonist 2.7, DRD3 antagonist -24.2, D1 ag 3.5, D1 antagonist -45.5* and D1 PAM -5.4.
`COc1cccc(NC(=O)Cn2nc(-c3ccncc3)ccc2=O)c1` gave DRD3 agonist 0.8, D1 ag 0.2, D1 antagonist -43.8* and D1 PAM -4.5.
CCc1ccc(-c2cc(C(=O)Nc3ccc(S(=O)(=O)NC(C)=O)cc3)c3ccccc3n2)cc1 was read as DRD3 agonist -12.6, DRD3 antagonist -93.5*, D1 ag 12.0, D1 antagonist -5.8 and D1 PAM -3.0.
Screening CN(C)C(=O)c1cc(C(=O)c2ccccc2Br)c[nH]1 returned DRD3 agonist 2.6, DRD3 antagonist 12.4, D1 ag 6.5, D1 antagonist -12.4 and D1 PAM 0.1.
CO/N=C(\C(=O)N[C@@H]1C(=O)N2C(C(=O)OCOC(=O)C(C)(C)C)=C(/C=C\c3scnc3C)CS[C@H]12)c1csc(N)n1 was read as DRD3 agonist -11.5.
`Cc1ccc(NC(=O)N2CCCC(c3ccccc3)C2)cc1` (centres undefined) gave DRD3 agonist 34.0*, DRD3 antagonist 12.5, D1 ag 0.9, D1 antagonist 3.6 and D1 PAM -0.1.
`CC1=C(C(=O)Nc2cc(C(=O)N3CCN(c4ccc(Cl)cc4)CC3)ccc2C)SCCO1` gave DRD3 agonist 2.5 and DRD3 antagonist 12.0.
Screening CCOC(=O)c1sc(=S)n(-c2cccc(C(F)(F)F)c2)c1SC returned DRD3 agonist 1.3, DRD3 antagonist 1.0, D1 ag 7.0, D1 antagonist -32.2* and D1 PAM -0.9.
For Cc1csc2nc(COC(=O)COc3ccccc3F)cc(=O)n12 the results were DRD3 agonist -3.9, D1 ag 5.0, D1 antagonist -46.4* and D1 PAM -4.0.
Screening C=CC[C@@H](CC(=O)N[C@@H](CO)Cc1ccccc1)C(=O)N[C@@H](COC(=O)[C@@H](CC=C)Cc1ccc(F)cc1)Cc1ccccc1 returned DRD3 agonist 7.6 and DRD3 antagonist -14.8.
